Compound activity from PubChem.
Rows were chosen to be rich in hits. Some 8.9% of all compounds tested hit in one or more screens of this group.
NPSR antagonist: blocks cAMP signaling of the human neuropeptide S receptor; Q6W5P4; CHO-NPSR cells, cAMP TR-FRET, antagonist mode; Potency, µM (series often up to 38.3 µM), actives largely listed as inhibitors; hit rate 1% among 220,000; AID 1461; note: nearly all actives have a fitted effect of over 50% in size
IMPase Li inh: IMPase inhibition in cells with lithium potentiation; CHO-M1 cells, IP1 TR-FRET (IP-One), carbachol + lithium; Potency, µM (top dose mostly 59.4 µM), actives largely listed as inhibitors; hit rate 0.35% among 210,000; AID 1457;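 note: IP1 builds up when IMPase is blocked and the TR-FRET signal falls; nearly all actives have a fitted effect of over 50% in size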
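Lithium-sensitised IP1 accumulation assay; M1-expressing CHO cells treated 30 min at 37C with compound. Competitive antibody detection by time-resolved FRET followed a 10 min room-temperature lysis step.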
HPGD block: HPGD (human) dehydrogenase inhibition; purified HPGD, NADH fluorescence kinetic, PGE2 substrate; Potency, µM, most hits filed as inhibitors; hit rate 4.3% among 150,000; AID 894; active = well fitted inhibition curve with a large enough effect, not every such curve was filed as active; inconclusive = small, poorly fitted or top-dose-only effect, or another doubt; inactive = no such curve, though single readings can be large or run the other way
Target sequence (P15428 whole entry, looked up): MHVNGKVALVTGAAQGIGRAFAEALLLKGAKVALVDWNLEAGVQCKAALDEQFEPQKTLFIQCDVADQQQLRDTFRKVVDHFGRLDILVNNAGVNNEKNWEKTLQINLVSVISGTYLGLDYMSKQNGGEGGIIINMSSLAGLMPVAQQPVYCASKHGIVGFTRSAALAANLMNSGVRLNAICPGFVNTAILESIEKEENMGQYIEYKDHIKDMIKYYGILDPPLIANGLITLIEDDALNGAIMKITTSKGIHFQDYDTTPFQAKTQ
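NADH formation kinetics: reaction with 30 uM PGE2 and 1 mM NAD+ (final), 20 nM enzyme, Tris-HCl pH 8 with Tween 20, after 15 min compound preincubation at room temperature. Fluorescence change, last versus first of five reads.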
ALDH1A1 inh: blocks purified human ALDH1A1 activity. Purified ALDH1A1, NADH fluorescence, propionaldehyde substrate. Potency, µM (top dose mostly 75.3 µM), usual class: inhibitors. hit rate 7.3% among 220,000. AID 1030; active = well fitted inhibition curve with a large enough effect, not every such curve was filed as active; inconclusive = small, poorly fitted or top-dose-only effect, or another doubt; inactive = no such curve, though single readings can be large or run the other way
ALOX12 inhib: 12-hLO (ALOX12) enzyme inhibition; P18054; purified 12-hLO, xylenol orange hydroperoxide absorbance; Potency, µM (doses to about 57.1 µM), most hits filed as inhibitors; hit rate 0.12% among 150,000; AID 1452; note: nearly all actives have a fitted effect of over 55% in size
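Purified human 12hLO (150 nM), preincubated 15 min with compound, then 40 uM arachidonic acid for 30 min, room temperature, Hepes pH 7.0 with 0.01% Triton X-100. Hydroperoxide detected by ferrous iron/xylenol orange; 573/405 nm absorbance ratio gives reaction progress.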
IMPase cell inh: cell-permeable inhibitors of inositol monophosphatase (IMPase); CHO-M1 cells, IP1 accumulation, HTRF TR-FRET ratio; 120,000 tested, under 10 active; P97697; AID 901; inhibition (IP1 accumulation), % at 46.1 µM; active = well fitted curve in the direction sought with a large enough effect in the signal ratio, not every such curve was filed as active; inconclusive = small, poorly fitted or top-dose-only effect, or a change in a side signal; inactive = no such curve, though single readings can be large or run the other way; the % refers to the signal ratio;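 note: cells stimulated with carbachol in lithium chloride buffer; higher means more IMPase inhibition seen as more IP1 and lower FRET ratio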
Target sequence (P97697 whole entry, looked up): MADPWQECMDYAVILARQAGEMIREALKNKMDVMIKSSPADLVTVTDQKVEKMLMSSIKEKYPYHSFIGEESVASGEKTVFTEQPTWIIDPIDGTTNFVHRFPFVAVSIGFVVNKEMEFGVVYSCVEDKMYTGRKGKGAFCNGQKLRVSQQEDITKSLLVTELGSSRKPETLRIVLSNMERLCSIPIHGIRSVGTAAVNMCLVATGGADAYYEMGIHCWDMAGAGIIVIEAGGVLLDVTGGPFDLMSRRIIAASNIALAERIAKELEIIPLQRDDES
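CHO-M1 cells (CHO stably expressing M1 receptor), compound up to 46 uM final, stimulated with carbachol (50 uM as added) in buffer with 50mM LiCl, pH 7.4, 30 min at 37C. Cytosolic IP1 read by TR-FRET; AC50 from Hill fits.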
A number is an active result; ! = repeats disagree; [ ] = remark or other dose. Unless noted, calls come from the whole dose curve; as a rule, active = well fitted curve in the direction sought with a large enough effect; inconclusive = small, poorly fitted or top-dose-only effect, or another doubt; inactive = no such curve, though single readings can be large; an effect the other way counts as inactive or inconclusive.

What do the screens show for `Cc1ccccc1N1C(=O)NC(=O)/C(=C\c2ccc3c(c2)CCCN3Cc2ccccc2)C1=O`?
NPSR antagonist: inactive; IMPase Li inh: inactive; HPGD block: 1.8µM; ALDH1A1 inh: inconclusive; ALOX12 inhib: inactive

Results for COc1ccc(C2=NCC(=S)Nc3ccc(Cl)cc32)cc1Cl ?
NPSR antagonist: inactive; IMPase Li inh: inactive; ALDH1A1 inh: inactive

What do the screens show for `CCN1C[C@@]2(COC)[C@H]3[C@@H](OC)[C@H]4C1[C@@]3([C@H](OC)C[C@@H]2O)[C@H]1C[C@@]2(O)[C@@H](OC(=O)c3ccccc3)[C@@H]1[C@@]4(OC(C)=O)[C@H](O)[C@@H]2OC`?
IMPase Li inh: inactive; HPGD block: inactive; ALDH1A1 inh: inactive; ALOX12 inhib: inactive; IMPase cell inh: inactive

What do the screens show for `CCC(C)C1N=C(c2ccccc2)c2cc(Cl)ccc2N(CC(=O)NCc2ccco2)C1=O` (stereo unspecified)?
NPSR antagonist: inactive; IMPase Li inh: inactive; HPGD block: inactive; ALDH1A1 inh: inactive; ALOX12 inhib: inactive; IMPase cell inh: inactive

How did Nn1c(Cc2cccc3ccccc23)n[nH]c1=S do in these assays?
NPSR antagonist: inactive; IMPase Li inh: inactive; ALDH1A1 inh: 22.4µM

Results for COC(=O)c1cc(COc2cc(C)cc3oc(=O)c4c(c23)CCC4)c(C)o1 ?
NPSR antagonist: inactive; IMPase Li inh: inactive; HPGD block: inconclusive; ALDH1A1 inh: inconclusive; ALOX12 inhib: inactive; IMPase cell inh: inactive

How did O=P(OC1CCCCC1)(OC1CCCCC1)C(O)c1ccc(Cl)cc1Cl (stereo unspecified) do in these assays?
NPSR antagonist: inconclusive; IMPase Li inh: inactive; HPGD block: inactive; ALDH1A1 inh: inactive; ALOX12 inhib: inactive; IMPase cell inh: inactive

What do the screens show for `CCOP(=O)(OCC)c1nc(-c2ccc(Cl)cc2)oc1NCc1ccccc1`?
NPSR antagonist: inactive; IMPase Li inh: inactive; ALDH1A1 inh: inconclusive

Results for O=C1NC(=S)N(Cc2ccco2)C(=O)/C1=C\c1cccs1 ?
NPSR antagonist: inactive; IMPase Li inh: inactive; ALDH1A1 inh: 18µM

What do the screens show for `OC1(c2ccc(F)cc2)CCNC1` (stereo unspecified)?
NPSR antagonist: inactive; IMPase Li inh: inactive; HPGD block: inactive; ALDH1A1 inh: inactive; ALOX12 inhib: inactive; IMPase cell inh: inactive

What do the screens show for `Cc1ccccc1C1=NCC(=O)N(CC(=O)NCc2ccco2)c2sc3c(c21)CCCC3`?
NPSR antagonist: inactive; IMPase Li inh: inactive; HPGD block: 40µM; ALDH1A1 inh: 40µM; ALOX12 inhib: inactive; IMPase cell inh: inactive

How did C/C(=N\NC(=S)Nc1ccccc1)c1c(O)n(C)c(=O)n(C)c1=O do in these assays?
NPSR antagonist: inactive; IMPase Li inh: inactive; HPGD block: inconclusive; ALDH1A1 inh: 0.79µM; ALOX12 inhib: inactive

How did CCOC(=O)c1ccc(N2C(=O)CC(N3CC=C(c4ccc(F)cc4)CC3)C2=O)cc1 (stereo unspecified) do in these assays?
NPSR antagonist: inactive; IMPase Li inh: inactive; HPGD block: 28µM; ALDH1A1 inh: 3.5µM; ALOX12 inhib: inactive; IMPase cell inh: inactive

What do the screens show for `CCc1ccc(-n2c(O)c(/C=N/N3CCCCC3c3cccnc3)c(=O)[nH]c2=O)cc1` (stereo unspecified)?
NPSR antagonist: inactive; IMPase Li inh: inactive; HPGD block: inactive; ALDH1A1 inh: inactive; ALOX12 inhib: inactive; IMPase cell inh: inactive

How did C=CCN1C(=O)/C(=C/c2ccc(N3CCOCC3)o2)C(=O)NC1=S do in these assays?
NPSR antagonist: inactive; IMPase Li inh: inactive; HPGD block: 28µM; ALDH1A1 inh: inactive; ALOX12 inhib: inactive

Results for O=[N+]([O-])c1ccc(F)c([N+](=O)[O-])c1 ?
IMPase Li inh: inactive; HPGD block: inactive; ALDH1A1 inh: 20µM; ALOX12 inhib: inactive

How did Cc1ccc(C2(O)CCN3CCCCC32)cc1 (stereo unspecified) do in these assays?
NPSR antagonist: inactive[7.67 µM]; IMPase Li inh: inactive; HPGD block: inactive; ALDH1A1 inh: inactive; ALOX12 inhib: inactive; IMPase cell inh: inactive

How did Cc1ccc(NC(=[OH+])c2cc3ccccc3cc2O)c(C)c1.Cc1ccc(NC(=[OH+])c2cc3ccccc3cc2O)c(C)c1.[Ni] do in these assays?
IMPase Li inh: inactive; HPGD block: 1.78µM; ALDH1A1 inh: inactive[13.5 µM]; ALOX12 inhib: inactive[11.4 µM]

What do the screens show for `Cc1cccnc1-n1c(-c2ccco2)nc2ccccc2c1=O`?
NPSR antagonist: inactive; ALDH1A1 inh: 28µM; ALOX12 inhib: inactive; IMPase cell inh: inactive

What do the screens show for `COc1ccc2c(c1)[nH]c1c(C)nccc12`?
IMPase Li inh: inactive; HPGD block: inconclusive; ALDH1A1 inh: 5.62µM; ALOX12 inhib: inactive; IMPase cell inh: inactive

Results for NCC(CC(=O)O)c1ccc(Cl)cc1 (stereo unspecified) ?
NPSR antagonist: inactive; IMPase Li inh: inactive; HPGD block: inactive; ALDH1A1 inh: inactive; ALOX12 inhib: inactive; IMPase cell inh: inactive
